# RBX1-CUL1 inh = inhibitors of human ROC1-CUL1 ubiquitin ligase activity. E3 ubiquitin-protein ligase RBX1 (Homo sapiens) + Cullin-1 (Homo sapiens), P62877+Q13616. in vitro K48 di-Ub FRET, acceptor:donor ratio, 45 min. inhibition, % at 10 µM. 140,000 compounds, 0.6% hits. AID 1347404, 2020; in the data active = inhibition above about 25%
# Target sequence (P62877 whole entry, looked up): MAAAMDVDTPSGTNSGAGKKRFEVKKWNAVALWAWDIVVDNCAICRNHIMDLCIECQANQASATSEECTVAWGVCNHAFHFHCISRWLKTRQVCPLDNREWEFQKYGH
# Target sequence (Q13616 whole entry, looked up): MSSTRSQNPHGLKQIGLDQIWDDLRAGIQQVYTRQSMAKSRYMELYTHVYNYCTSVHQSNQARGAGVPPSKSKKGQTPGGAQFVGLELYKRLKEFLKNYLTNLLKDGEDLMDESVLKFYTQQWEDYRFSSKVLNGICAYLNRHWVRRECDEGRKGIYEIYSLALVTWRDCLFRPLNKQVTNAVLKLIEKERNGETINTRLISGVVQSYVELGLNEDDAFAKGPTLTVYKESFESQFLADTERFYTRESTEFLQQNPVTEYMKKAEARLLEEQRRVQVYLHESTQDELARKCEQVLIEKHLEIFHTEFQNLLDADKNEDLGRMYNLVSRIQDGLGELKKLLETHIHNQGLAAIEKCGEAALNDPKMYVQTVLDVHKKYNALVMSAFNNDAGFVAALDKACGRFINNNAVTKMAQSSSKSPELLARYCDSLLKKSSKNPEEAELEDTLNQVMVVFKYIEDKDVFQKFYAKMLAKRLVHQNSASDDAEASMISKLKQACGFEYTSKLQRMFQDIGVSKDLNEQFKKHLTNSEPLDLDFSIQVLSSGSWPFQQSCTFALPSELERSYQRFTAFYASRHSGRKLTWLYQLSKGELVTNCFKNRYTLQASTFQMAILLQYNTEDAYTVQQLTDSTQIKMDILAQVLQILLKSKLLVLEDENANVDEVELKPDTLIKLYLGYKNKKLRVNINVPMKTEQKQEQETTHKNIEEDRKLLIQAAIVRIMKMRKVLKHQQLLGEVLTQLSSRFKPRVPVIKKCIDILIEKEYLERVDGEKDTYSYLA
# Starred values were filed as active, the others as inactive. Many of the other results were omitted from the sample, so hits are more common in it than they were.
SMILES,RBX1-CUL1 inh
COc1cc(/C=C2\SC(=O)N(Cc3ccc(F)cc3)C2=O)ccc1OCc1ccc(C(=O)O)cc1,17
Fc1ccc(/C=C/c2nn3c(-c4ccco4)nnc3s2)cc1,9
Cc1ccc(C)c(S(=O)(=O)N2CCC(C(N)=O)CC2)c1,2
O=C(O)CCCCCNC(=O)/C=C/c1ccccc1-c1ccccc1,2
Oc1ccc(NCc2ccc(OCc3ccccc3)cc2)cc1,1
Cc1ccc2cc(C3=CCC(=O)O3)ccc2c1,20
COC(=O)c1cc(-c2ccc(/C=C3/C(=O)NN(c4cccc(Br)c4)C3=O)o2)ccc1Cl,5
CCOC(=O)c1cc(C#N)c(SCc2ccc(Cl)c(Cl)c2)nc1N,-4
COc1ccc(NC(=O)c2nn(C)c3c2CSc2ccc(C)cc2-3)cc1OC,6
c1ccc2c(c1)ccc1nsnc12,-2
COc1cc(/C=C2/SC(=Nc3ccccc3C)NC2=O)c(Br)c(Br)c1O,5
O=C(c1cc2ccccc2oc1=O)N(Cc1ccc(Cl)cc1)C1CCS(=O)(=O)C1 (stereo not given),3
Cc1sc(NC(=O)/C=C/c2ccco2)c(C(N)=O)c1C,6
CCOc1cc(/C=C2\C(=O)N(c3cccc(C(=O)O)c3)N=C2C(F)(F)F)ccc1OCC(=O)Nc1ccccc1OC,15
O=C1Oc2ccccc2C(=O)C1C(=O)c1ccccc1 (stereo not given),-2
Clc1ccc(Cc2nnc3sc(C4CCCCC4)nn23)cc1,-5
O=c1/c(=C\c2cc3c(cc2[N+](=O)[O-])OCO3)sc2n1C(c1cccs1)C1=C(N=2)c2ccccc2CC1 (stereo not given),-7
COC(=O)c1c(-c2ccccc2)csc1NC(=O)CCC(=O)O,-2
CCOC(=O)/C(=C\OCCOc1cc(C)cc(C)c1)Oc1ccccc1,-7
Cc1cc(/C=C2/SC(=O)N(C)C2=O)c(C)n1-c1ccc(Cl)cc1,2
COCc1noc(-c2ccc(N3C[C@@H](C)O[C@@H](C)C3)nc2)n1,-1
Clc1ccc(-c2cnc3ccccc3n2)cc1,0
CSc1nc(-c2ccc(C)cc2)[nH]c(=O)c1C#N,7
COc1ccc(CN2C[C@@H]3C[C@@H](c4ccc(OC)cc4)N4CCC[C@@]34C2=O)cc1,8
Cc1cc(C)cc(NC(=O)C23CCC(C)(C(=O)C2=O)C3(C)C)c1 (stereo not given),6
SMILES,RBX1-CUL1 inh
COc1ccc(CN2CCN(Cc3ccncc3)CC2CCO)c(F)c1 (stereo not given),5
O=C(N/N=C/c1ccc(O)cc1)c1cccc(Cl)c1,-1
Cc1cc(Br)ccc1NC(=O)CN1CCC(C)CC1,98*
CC(C)(C)c1ccc(C(=O)Oc2cccc(/C=C3\C(=N)N4N=C(c5ccco5)SC4=NC3=O)c2)cc1,96*
CCN=C1CC=C(Br)C=C(C(=O)/C=C/c2ccc(N(C)C)cc2)C1=O,6
Cc1ccc2cccc(OC(=S)Nc3ccccc3)c2n1,2
Cc1ccc(N2C(=O)NC(=O)/C(=C\c3cc(Br)c(Sc4ccc(Cl)cc4)o3)C2=O)cc1,100*
COc1ccc(-c2ccc(OC)c(OC)c2OC)c(OC)c1OC,-5
CCOC(=O)c1ccc(N2NC(=O)/C(=C/c3ccc(OC(=O)c4cccs4)c(OC)c3)C2=O)cc1,24
Nc1c(C=C2C=C(Cl)C(=O)C(Cl)=C2)c(=O)nc2sc(C34CC5CC(CC(C5)C3)C4)nn12,76*
O=c1/c(=C\c2cc(Cl)cc(Cl)c2O)sc2n1C(c1ccc(Cl)cc1Cl)C1=C(N=2)c2ccccc2CC1 (stereo not given),35*
Cc1cccc(CN2C[C@H](O)[C@@H](N3CCOCC3)C2)n1,6
N=C1CC(=O)N=C(SCC(=O)Nc2ccc(F)cc2)N1c1ccccc1Cl,-10
COc1ccccc1/C=C1\C(=O)NN(c2cccc(Cl)c2)C1=O,6
Cn1nc(C(=O)N2CCc3onc(-c4ccccc4F)c3C2)ccc1=O,1
O=C(/C=C/c1ccco1)Nc1cccc(Oc2ccc3c(c2)C(=O)N(c2ccccc2)C3=O)c1,8
CCOc1ccc(CCNC(=O)c2cnc3sc(N4CCC(C)CC4)nn3c2=O)cc1,10
CN(C)c1ccc(/C=C2/OC(=S)NC2=S)cc1,26*
CN1c2ccccc2N(C)C1c1cccs1,6
COc1ccc(Br)cc1CNc1ccc(O)cc1,41*
Nc1nc(N)c2c(F)c(N)ccc2n1,65*
CNCc1cc(Br)ccc1OC,3
CCOC(=O)c1nn(-c2ccc3c(c2)OCCO3)cc1O,2
CCOc1cc(-c2ccc(O)c(O)c2)cc(=Nc2ccc(Br)cc2)c2c(C)oc(C)c12,50*
Clc1ccccc1-c1nnc2sc(/C=C/c3ccco3)nn12,96*
SMILES,RBX1-CUL1 inh
COc1cc(/C=C2\C(=O)NN(c3ccccc3)C2=O)cc(Cl)c1OCc1ccc(C)cc1,39*
O=C(O)C(Cc1ccccc1)N1C(=O)/C(=C/c2ccc(Cl)cc2)SC1=S (stereo not given),79*
CC(=O)Cc1ccccc1/C=C1\OC(=O)c2ccccc21,8
CCOC(=O)c1c(NC(=O)CN2CCCCCC2)sc2c1CCCC2=O,2
C/C=C(\C)CN1CCCC1C(=O)Nc1ccc(-c2cscn2)cc1 (stereo not given),10
Cc1c(C#N)c(=O)[nH]c(=O)n1CC1CCCO1 (stereo not given),2
COc1ccc(N=c2sc(C)c(-c3ccc(C)cc3)n2CCO)cc1,0
CC(C)N(C)Cc1nnnn1CC(=O)N(C)Cc1cccc2cnccc12,-1
COCC(=O)Oc1c(Sc2ccc(C)cc2)c(C)nn1C(C)(C)C,59*
O=C1NN(c2cccc(C(F)(F)F)c2)C(=O)/C1=C\c1ccc(Br)cc1,5
O=C1NC(C(F)(F)F)(C(F)(F)F)N=C2C=CC(Cl)=CN12,-4
CCCCCCSc1nc2sc3c(c2c(=O)n1-c1ccc(OC)cc1)CCC3,7
CCOC(=O)C1=C(C)N=c2s/c(=C\c3ccc(I)cc3)c(=O)n2C1c1ccc(OC)cc1 (stereo not given),-4
NC(=O)c1c(NC(=O)c2cc(-c3ccccc3)nc3ccccc23)sc2c1CCCCCC2,6
CCc1cccc(C)c1NC(=O)CSc1nnc(-c2ccc(Cl)c(Cl)c2)n1C,10
C=CCn1c(SCC(=O)Nc2sc(C(=O)OCC)c(C)c2C(=O)OCC)nc2scc(-c3ccco3)c2c1=O,8
COCCN1CCC(CNc2nncc(-c3c(OC)cccc3OC)n2)CC1,-3
Cc1noc(C)c1C(=O)Nc1sc2c(c1C(N)=O)CCCCCC2,8
C=CCOc1c(Br)cc(CNC(C)(C)C)cc1OCC,66*
CCOc1cc(Br)nc(Br)c1Br,2
COC(=O)C#Cc1ccccc1Cl,-1
CCCN1CCN(CCCNC(=O)c2ccc3c(c2)sc2nc(-c4ccc(OCC)cc4)cn23)CC1,-62
COc1ccccc1C1(CC(=O)N2CCC(C(O)c3cccs3)CC2)CC(=O)N(C)C1=O (stereo not given),-2
O=C(Nc1nc2ccccc2s1)C1CCCC1,-1
